Assay results published in PubChem BioAssay (NCI).
Compounds without any hit were thinned out: in the full panel of roughly 83,000, 20% have a hit.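 The test compound was applied at a single concentration to cells in 96-well plates for 48 hours, and percent growth was recorded.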 Active and inactive are the calls of the source. Rule for the calls: active = growth percent below 10; inactive = the rest.

Columns and labels:
Assay in all cases: NCI-60 one-dose screen, 48 h (100 = growth as untreated, 0 = no growth, -100 = all killed)
Conditions in all cases: 10 µM unless noted
[1] = system: SK-MEL-2 melanoma
[2] = system: EKVX NSCLC
[3] = system: UO-31 renal
[4] = system: TK-10 renal
[5] = system: ACHN renal
[6] = system: CAKI-1 renal
[7] = system: A498 renal
[8] = system: CCRF-CEM leukemia
[9] = system: MOLT-4 leukemia
[10] = system: SR leukemia
[11] = system: RPMI-8226 leukemia
[12] = system: OVCAR-8 ovarian
[13] = system: OVCAR-5 ovarian
[14] = system: OVCAR-4 ovarian
[15] = system: SK-OV-3 ovarian
[16] = system: IGROV1 ovarian
[17] = system: OVCAR-3 ovarian
[18] = system: HS 578T breast
[19] = system: NCI/ADR-RES ovarian

Measured: growth

COc1cccc2c1C(=O)c1c(O)c3c(c(O)c1C2=O)C[C@](O)(C(=O)CO)C[C@H]3O[C@@H]1C[C@@H](NC(=O)CCCCCN(C)C2(c3ccc(F)cc3)CC3CCC2C3)[C@H](O)[C@@H](C)O1 (stereo partly drawn)
inactive: [1] 73.5% | [2] 33.9% | [3] 62.8% | [4] 68.7% | [6] 52.6% | [7] 54.6% | [12] 21.5% | [15] 79.5% | [16] 56% | [18] 57.6% | [19] 80.2%
active: [5] -77.4% | [8] -22.2% | [9] -27.7% | [10] -45.7% | [11] -35.4% | [13] -51.6% | [14] 0.206% | [17] 5.02%

C=C1C(=O)O[C@H]2[C@H]1CC/C(COC(=O)NCCc1ccc(OC)c(OC)c1)=C\CC[C@@]1(C)O[C@@H]21
inactive: [1] 83% | [2] 71.5% | [3] 43% | [4] 36% | [6] 45.2% | [7] 81.3% | [9] 43.6% | [10] 11.2% | [11] 28.8% | [12] 51% | [13] 82.8% | [14] 49.9% | [15] 99.3% | [16] 55.9% | [17] 25.8% | [18] 91.1% | [19] 103%
active: [5] 8.5% | [8] -8.78%

COc1cccc(-c2nc(SCC(=O)Nc3ccc(C(=O)/C=C/c4ccc(OC)c(OC)c4)cc3)[nH]c(=O)c2C#N)c1
inactive: [1] 96.6% | [2] 87.7% | [3] 79.3% | [4] 109% | [5] 86.6% | [6] 88.4% | [7] 97.2% | [8] 90% | [9] 74.8% | [11] 93.3% | [12] 99.2% | [13] 110% | [14] 80.8% | [15] 90.5% | [16] 103% | [18] 82.4% | [19] 93.6%

CC/C=C\C[C@H]1C/C=C2/C(=O)C=C[C@H]2C/C=C\CCCC(=O)O1
active: [5] -67.7% | [8] -6.1% | [10] 4.6% | [11] -10% | [12] 0.796% | [17] 6.53%
inactive: [1] 21.4% | [2] 45% | [3] 55.5% | [4] 29.6% | [6] 25.2% | [7] 79.5% | [9] 14.3% | [13] 87.8% | [14] 29.5% | [15] 37.3% | [16] 12.4% | [18] 54.2% | [19] 22.4%

N#CN1CC[C@H](C(=O)Nc2cc3cc(C(N)=O)ccc3cn2)C1
active: [1] -64.3% | [2] 2.35% | [4] -17.7% | [5] 6.51% | [7] -34.4% | [8] 7.66% | [9] -18.1% | [10] 0.903% | [11] 8.19% | [12] 1.62% | [13] 5.15% | [14] 4.32% | [15] -10.2% | [17] -14.4% | [18] -0.591% | [19] 1.36%
inactive: [3] 17.7% | [6] 11.9% | [16] 15.7%

O=C1/C(=C/c2ccccc2O)N=C2SCCCN12
inactive: [1] 95.6% | [2] 81.8% | [3] 84% | [4] 109% | [5] 98.4% | [6] 85.1% | [7] 85.7% | [8] 131% | [9] 115% | [10] 117% | [11] 103% | [12] 98.4% | [13] 91.7% | [14] 82.9% | [15] 100% | [16] 91.3% | [18] 87.7% | [19] 99.6%

COc1ccc2c(c1)C(=O)/C(=C/c1ccccn1)CC2
inactive: [1] 81.3% | [2] 92.5% | [3] 90% | [4] 55.7% | [5] 54.1% | [6] 74.4% | [7] 120% | [9] 21.5% | [12] 85.4% | [13] 92.1% | [14] 83.8% | [15] 98% | [16] 85.6% | [17] 62.1% | [18] 98.1% | [19] 88.6%
active: [8] -6.73% | [10] 7.35% | [11] -10.3%

O=C1c2c(O)cc(O)cc2-c2c(-c3ccc(O)cc3)oc3cc(O)cc1c23
inactive: [1] 72.3% | [2] 62.2% | [3] 12.7% | [4] 63.4% | [6] 33% | [7] 62.5% | [11] 41.8% | [12] 46.6% | [13] 111% | [14] 61.5% | [15] 15.7% | [16] 52.2% | [17] 44% | [18] 32.1% | [19] 90.4%
active: [5] 9.27% | [8] 6.03% | [9] 1.37% | [10] 0.6%

NCCNc1nc(Nc2ccc(-c3nc4ccccc4[nH]3)cc2)c2cn[nH]c2n1
inactive: [1] 75% | [2] 88.9% | [3] 76.7% | [4] 105% | [5] 91.9% | [6] 91.5% | [7] 115% | [12] 43.9% | [13] 125% | [14] 88.4% | [15] 111% | [16] 97.6% | [18] 41.8% | [19] 94.9%
active: [8] -3.49% | [9] 8.24% | [10] -3.8% | [11] -11.7%

O=C1/C(=C/c2ccc(OCCCOc3ccc(Cl)cc3)cc2)N=C2SCCCN12
inactive: [1] 98.4% | [2] 47.6% | [3] 70.9% | [4] 72.7% | [5] 74.5% | [6] 71.6% | [7] 96.5% | [8] 69.5% | [9] 62.1% | [10] 67.5% | [11] 45.6% | [12] 65.9% | [13] 102% | [14] 49.2% | [15] 105% | [16] 97.8% | [17] 71.3% | [18] 107% | [19] 67.4%

COc1ccc(CN2c3ccccc3Oc3ccccc32)cc1F
inactive: [1] 10% | [2] 60.7% | [3] 53.3% | [4] 74.2% | [5] 81% | [6] 59.3% | [7] 54.3% | [8] 66.7% | [9] 42% | [10] 27.1% | [11] 61.5% | [12] 64.5% | [13] 86.7% | [14] 71.7% | [15] 46.5% | [16] 52.1% | [17] 43.1% | [18] 62.3% | [19] 41.5%

CNC(=O)c1cc(Oc2ccc(NC(=O)Nc3ccc(Cl)c(OC(F)(F)F)c3)c(F)c2)ccn1
inactive: [1] 14.4% | [2] 26.2% | [3] 23% | [4] 37.3% | [5] 28.2% | [6] 45.8% | [7] 36.9% | [8] 30.1% | [10] 30% | [11] 13.6% | [12] 30.3% | [13] 56.7% | [15] 64.9% | [16] 46.4% | [17] 39.8% | [18] 51.9% | [19] 31.6%
active: [14] 5.4%

CCOc1ccc(C(C)=O)cc1NC(=O)c1cccc(-c2nnn(CC)n2)c1
active: [1] -5.73% | [7] -6.01% | [17] 7.08%
inactive: [2] 54.5% | [3] 38.4% | [4] 64.4% | [5] 50.8% | [6] 33.1% | [8] 11.9% | [9] 27.8% | [10] 10.2% | [11] 22.4% | [12] 34.2% | [13] 66.5% | [14] 48% | [15] 23.8% | [16] 52.3% | [18] 25.4% | [19] 25.2%

CCOc1ccc(-n2nc(C(=O)Nc3ccccc3)nc2-c2cc(OC)c(OC)c(OC)c2)cc1
inactive: [1] 37.7% | [2] 53.2% | [3] 37.7% | [4] 72.4% | [5] 62.8% | [6] 51.6% | [7] 10.3% | [8] 50.8% | [9] 42.9% | [10] 17% | [11] 47.4% | [12] 61.6% | [13] 84.1% | [14] 59.5% | [15] 51% | [16] 55.1% | [17] 43.2% | [18] 39.6% | [19] 45.7%

CCCCC[C@H]1C/C=C2/C(=O)C=C[C@@H]2C/C=C\CCCC(=O)O1
active: [1] -75.9% | [2] -18% | [3] -96.5% | [4] -59.4% | [5] -91% | [6] 8.56% | [7] -61.1% | [8] -0.835% | [9] -3.81% | [10] -3.55% | [11] -13.4% | [12] 5.97% | [13] -9.16% | [15] -11.6% | [16] -42.8% | [17] -58.8%
inactive: [14] 14.1% | [18] 23.3% | [19] 10.3%

NC(=NCCCC1(c2ccccc2)CCCC1)Nc1ccc(Cl)cc1
active: [8] 4.14% | [9] -0.285% | [11] -24.2%
inactive: [1] 35.3% | [2] 78.4% | [3] 58.5% | [4] 71.1% | [5] 34.7% | [6] 64.9% | [7] 83.1% | [12] 60.4% | [13] 59.8% | [14] 41.3% | [15] 89% | [16] 38.9% | [17] 60.8% | [18] 65.4% | [19] 67.1%
